Laboratory results reported in PubChem BioAssay (NCATS).
Inconclusive results are not listed. Entries that show only a call come without a potency. Active and inactive are the calls of the source. Calls come from the whole dose curve; as a rule, active = well fitted cell-killing curve with a large enough effect; inconclusive = small, poorly fitted or top-dose-only effect; inactive = flat fitted curve, though single readings scatter.

experiment: qHTS of pediatric cancer cell lines to identify multiple opportunities for drug repurposing: Primary screen for BT-12 cells (AID 1347101); conditions: BT-12 viability, CellTiter-Glo luminescence, 48 h; series mostly up to 57.3 µM; note: nearly all actives have a fitted effect of over 25% in size
From the text: Drug repurposing or repositioning has been offered as a strategy for drug development in oncology programs. This approach has special potential for childhood cancers and other rare or orphan diseases, where the expected return on new drug development has been a disincentive to pharmaceuticals.
In this project we exploit the poly-pharmacology of drugs to discover new indications via phenotypic screening of a panel of 19 well-characterized cell lines derived from solid tumors seen in children and adolescents. The goal is to identify approved drugs with previously unrecognized anticancer properties that has the potential to reveal new mechanisms and biological processes involved in carcinogenesis or drug resistance. We employed a titration-based paradigm (quantitative high-throughput screening or qHTS), where all compounds were tested at multiple concentrations for their effect on cell viability. Concentration-response curves (CRCs) were derived directly from the primary screen, and both potency and efficacy values were used to identify compounds with robust bioactivity profiles. We screened the NIH Chemical Genomics Center (NCGC) Pharmaceutical Collection (NPC) and Mechanism Interrogation Plate (MIPE) small molecule collections of approved and investigational compounds against these cell lines; and measured metabolically active cells after 48 hours of compound treatment as a proxy for cell viability.
Assay Submitter: Nathalia J. Martinez, National Center for Advancing Translational Sciences, National Institutes of Health, Rockville, MD, USA; email: natalia.martinez@nih.gov
[1] Shen, M et al. Quantitative high-throughput phenotypic screening of pediatric cancer cell lines identifies multiple opportunities for drug repurposing. Oncotarget 2017 Dec 19;9(4):4758-4772. PMID 29435139.
The cells were obtained from University of North Carolina (UNC), Pediatric Preclinical Testing Program (PPT), and Coriell Institute (CI).
qHTS cell viability assay:
Cells were assayed in growth media at a density of 500-1,000 cells/well. Five microliters of cells were dispensed into 1,536-well, white, solid-bottom, TC-treated plates (Greiner Bio One) using a multidrop dispenser and incubated at 37 degrees C, 5% CO2, under a humidified atmosphere for 5 hours. Twenty-three nanoliters of compounds and controls (neutral control DMSO or positive control bortezomib at final concentration of 2.3 µM) were subsequently transferred by Kalypsys pintool. For primary screens, the MIPE collection was tested at 11-point dilutions (final concentrations range from 0.78 nM to 46 µM) and the NPC collection at 8-point dilutions (final concentrations range from 0.59 nM to 46 µM). Compounds tested in follow-up screens were assayed at 11-point dilutions. Cells were incubated for 48 hours, followed by addition of 3 µL of CellTiter-Glo (Promega). After a 15 min incubation at room temperature, samples were analyzed for luminescence intensity using a ViewLux High-throughput CCD imager equipped with clear filters.
Potency is the fitted concentration of half-maximal effect.

SMILES | Potency
Cc1ccc(S(=O)(=O)OCC(=O)Nc2ccc(C(=O)O)c(O)c2)cc1 | inactive
O=S(=O)(NCCNCC=Cc1ccc(Br)cc1)c1cccc2cnccc12 | 21.7 µM (active)
Cc1cc(-c2ncc(CC(=O)Nc3ccc(-c4cnccn4)cn3)cc2C)ccn1 | 6.85 µM (active)
CCCCN(CCCC)CC(O)c1cc(Cl)cc2c1-c1ccc(Cl)cc1C2=Cc1ccc(Cl)cc1 (stereo not given) | inactive
CC1(C)[C@H]2CC[C@]3(C)[C@@H](C(=O)C=C4[C@@H]5C[C@@](C)(C(=O)O)CC[C@]5(C)CC[C@]43C)[C@@]2(C)CC[C@@H]1O | inactive
C[C@H]1[C@H](O)O[C@@H]2O[C@@]3(C)CC[C@@H]4[C@H](C)CC[C@@H]1[C@@]24OO3 | 1.53 µM (active)
Cc1ccc(C(=O)N(CCCN)[C@@H](c2nc3cc(Cl)ccc3c(=O)n2Cc2ccccc2)C(C)C)cc1 | 0.001 µM (active)
CN(C)c1ccc(-c2nc3ncc(Cl)c(N4CCN(CC(=O)Nc5nccs5)CC4)c3[nH]2)cc1 | inactive
C[C@H]1O[C@@H](n2cc(F)c(=O)[nH]c2=O)[C@H](O)[C@H]1O | 27.3 µM (active)
O=C(O)C1=CO[C@@H](O[C@@H]2O[C@H](CO)[C@H](O)[C@H](O)[C@H]2O)[C@@H]2C(CO)=CC[C@H]12 | inactive
Nc1ncnc2c1ncn2[C@@H]1O[C@H](CO)[C@@H](O)[C@@H]1O | 6.11 µM (active)
Cc1cnc(-c2cc(N3CCN(C(=O)CCS(C)(=O)=O)CC3)ncc2Cl)c(C)c1 | inactive
COc1cc2ncn(-c3cc(OCc4ccccc4S(C)(=O)=O)c(C#N)s3)c2cc1OC | inactive
C[C@@]1(C(=O)Nc2ccc(F)nc2)CCCN1c1nc(Nc2cc(C3CC3)[nH]n2)c2cccn2n1 | inactive
O=C(O)c1nc(=O)[nH]c(=O)[nH]1 | inactive
CN[C@@H](C)[C@H]1[C@H](O)C[C@@]2(C)[C@@H]3CC[C@H]4C(C)(C)[C@@H](NC)CC[C@@]45C[C@@]35CC[C@]12C | inactive
CC(C)[C@H](O)C(=O)N[C@@H](C)C(=O)N[C@@H]1C(=O)N(C)CCc2ccccc21 | inactive
CC1=C(CC(=O)O)c2cc(F)ccc2C1=Cc1ccc(S(C)=O)cc1 (stereo not given) | inactive
C#CCN(C)CC1=Cc2ccccc2Oc2ccccc21 | inactive
CCOC(=O)N1CCN([N+]([O-])=NOc2cc(ON=[N+]([O-])N3CCN(C(=O)OCC)CC3)c([N+](=O)[O-])cc2[N+](=O)[O-])CC1 | inactive

SMILES | Potency
CCc1cccc(CC)c1NC(=O)N1Cc2[nH]nc(NC(=O)c3ccc(N4CCN(C)CC4)cc3)c2C1 | inactive
CN(C)CCN(Cc1ccc(Cl)cc1)c1ccccn1 | inactive
CC[C@@H]([C@H](C)O)n1ncn(-c2ccc(N3CCN(c4ccc(OCC5CO[C@@](Cn6cncn6)(c6ccc(F)cc6F)C5)cc4)CC3)cc2)c1=O (stereo not given in full) | 21.7 µM (active)
NS(=O)(=O)c1cc(Cl)c(Cl)c(S(N)(=O)=O)c1 | inactive
CNC1CCC(N(Cc2cccc(-c3ccncc3)c2)C(=O)c2sc3ccccc3c2Cl)CC1 (stereo not given) | 30.6 µM (active)
OC[C@H]1O[C@@H](OCCc2ccc(O)cc2)[C@H](O)[C@@H](O)[C@H]1O | inactive
CCNC(=O)Nc1ccc(Oc2ncnc(N)c2C=NOC)cc1Cl | inactive
CC(C)c1c(C(=O)Nc2ccccc2)c(-c2ccccc2)c(-c2ccc(F)cc2)n1CC[C@H](O)C[C@@H](O)CC(=O)O | 5.44 µM (active)
COc1ccc(-c2ccc3ncc4c(c3c2)n(-c2ccc(N3CCNCC3)c(C(F)(F)F)c2)c(=O)n4C)cn1 | 15.3 µM (active)
Fc1ccc(CNc2ncnc3ccc(F)cc23)cc1 | 4.32 µM (active)
C[C@@]1(c2cc(-c3cncnc3)c(F)cc2F)CCSC(N)=N1 | 3.85 µM (active)
O[C@@H](COc1cccc2ncccc12)CN1CCN(C2c3ccccc3[C@@H]3[C@H](c4ccccc42)C3(F)F)CC1 (stereo not given in full) | 24.3 µM (active)
Cc1ccccc1C(C(=O)NC1CCCCC1)N(C(=O)CNc1ccc(C#N)cc1)c1cccc(F)c1 (stereo not given) | inactive
C[C@@H](O)[C@H]1C(=O)N2C(C(=O)OCOC(=O)C(C)(C)C)=C(SC3CN(C4=NCCS4)C3)[C@H](C)[C@H]12 | inactive
N=C1SC(=Cc2ccc(-c3ccc4c(c3)C(=O)NC4=O)o2)C(=O)N1c1ccc(Br)cc1 | inactive
CCOC(=O)[C@H](CCc1ccccc1)N[C@@H](C)C(=O)N1CCCC1C(=O)O (stereo not given in full) | inactive
COc1ccc(C=CC(=O)Nc2ccccc2C(=O)O)cc1OC | inactive
N#Cc1c(N(CC(=O)O)CC(=O)O)sc(C(=O)O)c1CC(=O)O | inactive
O=C(O)C1=CC(O)C(O)[C@H](O)C1 (stereo not given in full) | inactive
COc1cccc(OC)c1-c1cc(C(=O)NC2(C(=O)O)C3CC4CC(C3)CC2C4)nn1-c1ccnc2cc(Cl)ccc12 (stereo not given) | inactive
